In PubChem BioAssay (Tox21) one finds Potency and cytotoxicity increase data, which are given here for 40 compounds.

Results filed as inconclusive are left out. Entries that show only a call come without a potency. Activity calls are given as the source filed them. The call rests on the fitted dose curve; in most records, active means well fitted activation curve with a large enough effect in the repeat runs; inconclusive means weak or mixed curves; inactive means flat fitted curve, though single readings scatter.
Potency means the concentration at half of the fitted maximal effect.

The nature of the experiment: A CellTox Green Cytotoxicity Assay to monitor cytotoxicity in HEK293 cells - 8 hour (AID 1224884). Further: nearly all actives have a fitted effect of over 35% in size. The note with it: CellTox Green fluorescence; series mostly up to 76.8 µM. The source says:
National Center for Advancing Translational Sciences [NCATS]
NIH Chemical Genomics Center [NCGC]
U.S. Environmental Protection Agency [EPA]
National Institutes of Environmental Health Sciences [NIEHS]
National Toxicology Program [NTP]
Cell-based models are critical for drug discovery. Determining the natural cytotoxic effects resulting from test compounds is an essential research activity. A CellTox Green Cytotoxicity Assay to monitor cytotoxicity in real time of continues cell culture during 40 hours of the compound treatment was used to screen Tox21 10K library compounds in Hek293 cells. CellTox Green Cytotoxicity Assay is a nonlytic, homogeneous, biofluorescent method to measure cytotoxicity in cell culture after experimental manipulation. The assay system uses a proprietary asymmetric cyanine dye that is excluded from viable cells but preferentially stains the dead cell's DNA. […] Viable cells produce no appreciable increases in fluorescence. Therefore, the fluorescence signal produced by the binding interaction with dead cell DNA is proportional to cytotoxicity.
The mixture of Hek293 cell suspension and reagents were dispensed at 600cells/6 ul/well in 1536-well tissue culture treated black solid bottom plates using a Multidrop dispenser. After the assay plates were incubated at a 37 C/5% CO2 incubator for 5 hours, 23 nL of compounds dissolved in DMSO, positive and negative controls was transferred to the assay plate by a pintool work station. The plates were incubated at 37 C for 40 hours. The fluorescence intensity were measured at 0h, 8h, 16h, 24h, 32h and 40h time points using ViewLux plate reader during compound treatment.
`CC(C)C(=O)C(C)C`: the Potency result is “inactive”.
For `CCN(CC)c1ccc2c(c1)Oc1cc(N(CC)CC)ccc1C21OC(=O)c2ccccc21`, the Potency is 23.9 µM (active).
On to `CC/C(=C(/c1ccc(O)cc1)c1ccc(OCCN(C)C)cc1)c1ccccc1`, for which the Potency was 28.8 µM (active).
In the case of `COc1cc2ncnc(Nc3cccc(Cl)c3)c2cc1OC`, the cytotoxicity increase was -7.13% [at 15.8 µM] (inactive).
For the compound `CC1=C(/C=C/C(C)=C/C=C/C(C)=C\C(=O)O)C(C)(C)CCC1`, the Potency result was “inactive”.
Take `CSc1ccc(O)cc1C`: the Potency result is “inactive”.
For the compound `Nc1ccc(Oc2cccc(Oc3ccc(N)cc3)c2)cc1`, the Potency entry was “inactive”.
For the compound `C=C1CC[C@H]2O[C@]2(C)CC[C@@H]2[C@@H]1CC2(C)C`, the Potency result is “inactive”.
On to `CN[C@H]1CC[C@@H](c2ccc(Cl)c(Cl)c2)c2ccc(S(N)(=O)=O)cc21`, for which the Potency was 54.9 µM (active).
The same measure, in the same setting: the entry for `C=CC(=O)O[C@H]1C[C@@H]2CC[C@@]1(C)C2(C)C` is “inactive”.
With `Nc1c(Br)cc([N+](=O)[O-])cc1Br`, the Potency result was “inactive”.
The same measure, in the same setting: the entry for `CCC(O)CO` (stereo not given) is “inactive”; for `CCCCC/C=C\C=C\C(=O)OCC` it is “inactive”; for `CCCCCCCCOC(=O)c1cc(O)c(O)c(O)c1` it is “inactive”.
The same measure, in the same setting: the entry for `Cc1ccc2nc(-c3ccc(N)cc3)sc2c1S(=O)(=O)O` is “inactive”.
Still for that read-out and setting: as for `CN1CCN(CCCN2c3ccccc3Sc3ccc(C(F)(F)F)cc32)CC1`, the figure is 23.9 µM (active); as for `C/C=C/C(=O)OCC(C)C`, “inactive”.
`O=C(O)C[C@H](O)C[C@H](O)/C=C/c1c(C2CC2)nc2ccccc2c1-c1ccc(F)cc1`: the cytotoxicity increase is -1.19% [at 15.8 µM] (inactive).
With `CC(C)(C)c1cc(CCC(=O)OCCSCCOC(=O)CCc2cc(C(C)(C)C)c(O)c(C(C)(C)C)c2)cc(C(C)(C)C)c1O`, the Potency entry was “inactive”.
Take `CC(C)=CCC[C@H](C)CC=O`: the Potency result is “inactive”.
On the same count and under the same terms, the entry for `Cc1ccc2n[nH]nc2c1` is “inactive”; for `Nc1cccnc1N` it is “inactive”.
On to `O=C(CCCCCCCCc1cccnc1)N1CCC(C=C(c2ccccc2)c2ccccc2)CC1`, for which the Potency entry was “inactive”.
For `COc1ccc(OC)c(N=Nc2c(O)ccc3ccccc23)c1`, the Potency result is “inactive”.
As for `CCN(CCC#N)c1ccc(N=Nc2ccc([N+](=O)[O-])cc2)cc1`, the Potency result was “inactive”.
`Cc1ccc(C2OC[C@@H]3OC(c4ccc(C)cc4)O[C@H]([C@H](O)CO)[C@@H]3O2)cc1` (stereo not given in full): the Potency result is “inactive”.
Same read-out and setting: as for `CC(C)(C)C1=CC(=O)C(C(C)(C)C)=CC1=O`, the entry is “inactive”; as for `CC(C)=NNC(N)=S`, “inactive”; as for `O=S(=O)(c1ccc(OCc2ccccc2)cc1)c1ccccc1O`, “inactive”.
Still for that read-out and setting: as for `COc1cc(/C=C/C(=O)CC(=O)/C=C/c2ccc(O)c(OC)c2)ccc1O`, the figure is 49.3 µM (active); as for `CCOC(=O)[C@H](C)O`, “inactive”; as for `COc1c(Br)cc(Br)c(C)c1Br`, “inactive”.
`C/C(=N\[Si](C)(C)C)O[Si](C)(C)C`: the Potency result was “inactive”.
The same measure, in the same setting: as for `COC(=O)c1ccc([N+](=O)[O-])cc1`, the entry is “inactive”; as for `O=[N+]([O-])c1ccc(CO)cc1`, “inactive”.
Turning to `CCCC(C)C=O` (stereo not given), the Potency result is “inactive”.
Turning to `CN(C)CCOc1ccc(/C(=C(/CCCl)c2ccccc2)c2ccccc2)cc1`, the Potency is 45.8 µM (active).
On to `COc1cc([C@@H]2c3cc4c(cc3[C@@H](O[C@@H]3O[C@@H]5CO[C@@H](C)O[C@H]5[C@H](O)[C@H]3O)[C@H]3COC(=O)[C@H]23)OCO4)cc(OC)c1O`, for which the Potency entry is “inactive”.
`CCCCCCCCCCCCS(=O)(=O)Cl`: the cytotoxicity increase is -0.511% [at 15.8 µM] (inactive).
For the compound `CC/C=C\C/C=C\C/C=C\CCCCCCCC(=O)OC`, the Potency entry is “inactive”.
